One test addresses Albumin (Bos taurus) (UniProt P02769). Nature of the test: compounds binding labelled BSA control protein – biochemical, small-molecule microarray, Alexa647 label, 635/667 nm fluorescence, artefact control for SMM control protein annotation, profiling panel (AID 1118).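 Further: score merges 667 nm emission intensity and signal-to-noise per printed compound spot.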 Particulars: BSA-A647 binding, fluorescence 635 nm, higher = more signal.
Test [1] can be described thus: probe aXIP binding to arrayed compounds – biochemical, NeuroSMM set, 635/667 nm fluorescence, primary screen (AID 1119).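 Further: probe is the protein aXip251-270 applied at 1 µg/mL to compound-printed slides; binding of probe to printed compounds measured as 667 nm fluorescence plus signal to noise.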 Particulars: small-molecule microarray, higher = more signal, called active from +8 up or from −8 down.
Test [2] can be described thus: probe aNOTCH3 binding on compound microarray – biochemical, small-molecule microarray, 635/667 nm fluorescence, primary screen (AID 1120).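 Further: probe is a biotin-tagged antibody raised against NOTCH3 rather than NOTCH3 protein; score merges spot fluorescence near 667 nm with spot signal to noise.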 As to conditions: higher = more signal.
Test [3] is described as follows: probe aNOTCH2 binding on compound microarray – biochemical, small-molecule microarray, 635/667 nm fluorescence, primary screen (AID 1121).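 Further: score merges feature fluorescence read at 667 nm with its signal to noise.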 Particulars: higher = more signal.
For test [4], the target named is Carbonic anhydrase 2 (Homo sapiens) (UniProt P00918). As to the kind of experiment: compounds binding carbonic anhydrase 2 – biochemical, small-molecule microarray, Alexa647-labelled CAII, profiling panel (AID 1122). Particulars: CAII-A647 binding fluorescence, higher = more signal.
A short description of test [5]: COS7 lysate on small-molecule microarray, probe aHis, 635 nm (AID 1123).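 Further: z-score combines 667nm fluorescence intensity with signal-to-noise per printed compound spot.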 Particulars: COS7 cell lysate, fluorescence, higher = more signal.
Test [6] in a line: probe aLAP1 signal on lysate-treated microarray – cell lysate, small-molecule microarray, COS7 lysate, primary screen (AID 1124).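 Further: lysate comes from COS7 cells expressing LAP1 and is applied at 0.3 µg/mL; score merges spot fluorescence near 667 nm with signal-to-noise over triplicate slides.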 Particulars: probe aLAP1, fluorescence, higher = more signal.
The next test concerns Sam68 (KHDRBS1). Nature of the test: compounds binding KHDRBS1 protein – biochemical, small-molecule microarray, 635 nm fluorescence, primary screen (AID 1125).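 Further: score merges 667 nm channel intensity with signal to noise over triplicate slides.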 As to conditions: higher = more signal.
Test [7] deals with Chordin-like protein 2 (CHRDL2). Nature of the test: compounds binding chordin-like 2 – biochemical, small-molecule microarray, 635 nm fluorescence, primary screen (AID 1126).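 Further: printed compound slides probed with Chrdl2 protein at 4 µg/mL for 1 h at 4 C; score merges 667 nm emission intensity with signal to noise over three replicate slides.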 Particulars: fluorescence 635 nm, higher = more signal.
For test [8], the target named is Concanavalin-A (Canavalia ensiformis) (UniProt P02866). Nature of the test: compounds binding concanavalin A lectin – biochemical, small-molecule microarray, Alexa647 label, 635 nm, artefact control for SMM control protein annotation, primary screen (AID 1127).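 Further: z combines 667 nm emission intensity with signal-to-noise across three replicate slides.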 Particulars: ConA-A647 binding fluorescence, higher = more signal.
The nature of test [9]: compounds binding Alexa647 anti-His antibody – biochemical, small-molecule microarray, 635 nm fluorescence, artefact control for SMM control protein annotation, primary screen (AID 1128).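 Further: score merges feature fluorescence with signal-to-noise for each printed compound spot.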 As to conditions: higher = more signal.
The test system of test [10] is Human papillomavirus type 1a E7 protein (residues 1-88). As to the kind of experiment: HPV1a E7 small-molecule binders, primary screen, biochemical, small-molecule microarray, residues 1-88, 635 nm (AID 1129). Particulars: small-molecule microarray binding, fluorescence 635 nm; higher = more signal.
The target in test [11] is Focal adhesion kinase 1 (Homo sapiens) (UniProt Q05397). Nature of the test: PTK2 protein binding on printed compound slides – biochemical, small-molecule microarray, 635/667 nm fluorescence, BSA, DTT, primary screen (AID 1130).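 Further: composite of spot emission at 667 nm and signal to noise over triplicate slides.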 As to conditions: 635 nm fluorescence, higher = more signal.
In test [12] the test system is Fibrinogen (Alexa647-labelled). As to the kind of experiment: Alexa647-fibrinogen binding to printed small molecules – biochemical, small-molecule microarray, 635/667 nm fluorescence, artefact control for SMM control-protein annotation, profiling panel (AID 1131).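 Further: z-score merges 667 nm fluorescence with per-spot signal-to-noise over triplicate slides.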 As to conditions: fibrinogen-A647 binding fluorescence, higher = more signal.
Test [13] has as its target Follistatin (Homo sapiens) (UniProt P19883). As to the kind of experiment: FST protein binding to printed compounds – biochemical, small-molecule microarray, 635/667 nm fluorescence, primary screen (AID 1132). As to conditions: 635 nm fluorescence, higher = more signal.
The target of test [14] is Fibroblast growth factor 2 (Homo sapiens) (UniProt P09038). As to the kind of experiment: basic fibroblast growth factor binding to printed compounds – biochemical, small-molecule microarray, 635/667 nm fluorescence, primary screen (AID 1133). Particulars: FGF2, fluorescence 635/667, higher = more signal.
A short description of test [15]: JC-1 mitochondrial potential readout, lung cancer cells – cell-based, A549, JC-1 fluorescence, basal, 24 h, 100 nL, profiling panel (AID 1138).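 Further: A549 lung adenocarcinoma cells under basal conditions with no added stimulus; test concentration not given here.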 As to conditions: higher = more signal.
A further test relates to Lefty1. As to the kind of experiment: Lefty1 protein binding to printed compounds – biochemical, small-molecule microarray, 635/667 nm fluorescence, primary screen (AID 1139). Particulars: fluorescence 635/667, higher = more signal.
Test [16] deals with wheat germ agglutinin (Triticum aestivum), Alexa647-labelled. As to the kind of experiment: Alexa647-WGA lectin binding to printed small molecules – biochemical, small-molecule microarray, 635/667 nm fluorescence, artefact control for SMM control-protein annotation, profiling panel (AID 1140).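 Further: score merges 667 nm feature emission with signal to noise over triplicate slides.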 As to conditions: WGA-A647 binding, 635 nm fluorescence, higher = more signal.
Test [17] concerns the target Luciferin 4-monooxygenase (Photinus pyralis) (UniProt P08659). Nature of the test: inhibition of purified Photinus pyralis luciferase – biochemical, luminescence, purified enzyme, 2006 set, primary screen (AID 1141).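 Further: cell-free assay with purified firefly luciferase at 100 ng per well in PBS; test concentration not given here.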 As to conditions: purified firefly luciferase, SteadyGlo luminescence, 30 min; higher = more signal, called active from +8 up or from −8 down.

Active and inactive are the calls of the source.

Focal adhesion kinase 1 (Homo sapiens), sequence (Q05397 whole entry, looked up): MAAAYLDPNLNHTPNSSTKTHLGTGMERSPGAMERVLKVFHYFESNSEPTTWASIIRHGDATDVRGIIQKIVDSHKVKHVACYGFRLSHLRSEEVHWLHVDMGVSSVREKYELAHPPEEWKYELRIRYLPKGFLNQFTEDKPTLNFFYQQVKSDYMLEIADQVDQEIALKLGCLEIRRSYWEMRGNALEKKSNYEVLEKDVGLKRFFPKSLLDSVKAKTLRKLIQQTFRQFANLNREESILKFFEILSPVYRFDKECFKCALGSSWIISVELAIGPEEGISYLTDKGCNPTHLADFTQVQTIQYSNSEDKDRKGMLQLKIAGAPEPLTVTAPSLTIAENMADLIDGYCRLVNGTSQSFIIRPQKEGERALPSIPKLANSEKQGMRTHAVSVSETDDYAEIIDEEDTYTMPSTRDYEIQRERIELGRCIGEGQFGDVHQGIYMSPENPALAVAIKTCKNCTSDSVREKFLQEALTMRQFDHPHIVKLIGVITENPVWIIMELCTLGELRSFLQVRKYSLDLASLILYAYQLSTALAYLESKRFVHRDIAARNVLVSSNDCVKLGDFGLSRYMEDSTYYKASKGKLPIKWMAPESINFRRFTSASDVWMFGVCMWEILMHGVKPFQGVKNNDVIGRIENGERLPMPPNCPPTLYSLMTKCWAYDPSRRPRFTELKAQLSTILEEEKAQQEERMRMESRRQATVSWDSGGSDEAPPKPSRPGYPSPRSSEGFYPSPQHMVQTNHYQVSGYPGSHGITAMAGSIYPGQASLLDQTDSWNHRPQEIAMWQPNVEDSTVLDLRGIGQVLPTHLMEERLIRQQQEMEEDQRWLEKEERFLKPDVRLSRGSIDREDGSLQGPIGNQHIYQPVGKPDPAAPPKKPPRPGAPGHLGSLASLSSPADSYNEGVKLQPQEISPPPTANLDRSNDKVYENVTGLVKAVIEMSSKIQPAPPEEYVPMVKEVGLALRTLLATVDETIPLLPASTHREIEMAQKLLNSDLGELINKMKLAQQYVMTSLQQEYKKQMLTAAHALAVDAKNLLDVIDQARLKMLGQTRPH
Concanavalin-A (Canavalia ensiformis), sequence (P02866 whole entry, looked up): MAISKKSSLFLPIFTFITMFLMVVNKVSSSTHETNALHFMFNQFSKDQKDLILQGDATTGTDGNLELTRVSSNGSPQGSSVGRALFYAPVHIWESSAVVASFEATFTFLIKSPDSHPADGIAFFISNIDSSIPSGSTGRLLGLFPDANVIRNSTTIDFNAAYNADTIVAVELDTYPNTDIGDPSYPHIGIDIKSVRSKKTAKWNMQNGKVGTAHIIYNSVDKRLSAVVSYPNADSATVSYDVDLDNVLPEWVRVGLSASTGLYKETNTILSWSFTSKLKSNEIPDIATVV
Albumin (Bos taurus), sequence (P02769 whole entry, looked up): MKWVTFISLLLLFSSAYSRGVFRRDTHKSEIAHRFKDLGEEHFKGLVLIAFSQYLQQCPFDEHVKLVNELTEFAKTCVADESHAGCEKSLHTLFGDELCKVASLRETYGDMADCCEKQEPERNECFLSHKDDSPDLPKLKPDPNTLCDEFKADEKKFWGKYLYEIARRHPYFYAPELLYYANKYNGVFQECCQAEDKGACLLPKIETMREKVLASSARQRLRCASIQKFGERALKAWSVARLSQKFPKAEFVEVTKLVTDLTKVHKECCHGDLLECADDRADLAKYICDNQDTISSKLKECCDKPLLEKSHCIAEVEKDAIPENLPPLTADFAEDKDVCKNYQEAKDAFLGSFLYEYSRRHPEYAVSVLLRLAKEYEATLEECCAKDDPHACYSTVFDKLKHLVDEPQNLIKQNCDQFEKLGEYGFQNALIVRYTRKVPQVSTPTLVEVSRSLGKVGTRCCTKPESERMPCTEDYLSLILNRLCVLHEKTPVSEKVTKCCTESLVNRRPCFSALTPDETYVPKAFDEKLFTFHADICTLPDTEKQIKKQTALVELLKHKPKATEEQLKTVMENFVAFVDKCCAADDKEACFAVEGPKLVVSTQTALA
Luciferin 4-monooxygenase (Photinus pyralis), sequence (P08659 whole entry, looked up): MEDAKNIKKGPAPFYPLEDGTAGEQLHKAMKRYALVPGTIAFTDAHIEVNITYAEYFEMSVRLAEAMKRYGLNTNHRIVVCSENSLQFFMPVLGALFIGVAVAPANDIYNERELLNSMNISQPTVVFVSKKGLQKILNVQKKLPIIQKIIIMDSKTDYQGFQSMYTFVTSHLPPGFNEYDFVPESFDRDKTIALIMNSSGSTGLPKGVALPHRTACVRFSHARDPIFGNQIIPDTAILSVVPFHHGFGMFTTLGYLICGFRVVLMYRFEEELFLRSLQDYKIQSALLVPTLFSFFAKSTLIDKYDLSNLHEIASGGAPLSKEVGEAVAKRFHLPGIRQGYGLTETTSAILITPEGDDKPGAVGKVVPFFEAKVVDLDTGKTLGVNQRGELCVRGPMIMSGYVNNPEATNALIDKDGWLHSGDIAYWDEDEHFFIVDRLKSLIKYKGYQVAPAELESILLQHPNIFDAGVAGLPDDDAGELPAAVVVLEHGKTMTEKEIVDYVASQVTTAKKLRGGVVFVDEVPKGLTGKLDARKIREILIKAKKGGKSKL
Fibroblast growth factor 2 (Homo sapiens), sequence (P09038 whole entry, looked up): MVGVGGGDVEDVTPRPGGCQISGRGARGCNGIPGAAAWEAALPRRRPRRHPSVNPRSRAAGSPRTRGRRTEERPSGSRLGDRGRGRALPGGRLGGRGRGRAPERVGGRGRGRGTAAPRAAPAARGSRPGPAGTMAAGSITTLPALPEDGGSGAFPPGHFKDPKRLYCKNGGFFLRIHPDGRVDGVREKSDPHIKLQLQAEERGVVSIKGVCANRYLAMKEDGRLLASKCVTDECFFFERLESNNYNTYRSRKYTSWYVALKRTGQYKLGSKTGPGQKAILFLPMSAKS
Follistatin (Homo sapiens), sequence (P19883 whole entry, looked up): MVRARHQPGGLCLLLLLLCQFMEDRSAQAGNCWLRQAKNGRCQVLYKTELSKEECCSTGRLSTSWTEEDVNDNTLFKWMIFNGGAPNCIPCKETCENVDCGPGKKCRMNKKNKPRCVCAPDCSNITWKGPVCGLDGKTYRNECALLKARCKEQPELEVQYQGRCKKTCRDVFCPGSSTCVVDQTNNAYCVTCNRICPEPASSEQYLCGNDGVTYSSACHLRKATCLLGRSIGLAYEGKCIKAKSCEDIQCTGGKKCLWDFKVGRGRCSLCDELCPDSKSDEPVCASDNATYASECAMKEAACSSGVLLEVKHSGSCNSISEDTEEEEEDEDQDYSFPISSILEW

Consider `Cc1ccc(N2C(=O)c3ccccc3[C@@H](C(=O)NCC(C)C)[C@@H]2c2ccc(CO)cc2)nc1`, for which the composite z-score was -0.795 with Albumin (Bos taurus); -0.465 in [2]; -0.166 in test [3]; 0.806 in test [4]; 0.121 in test [5]; 0.474 in test [6]. The composite z-score in the test with Sam68 (KHDRBS1) was -0.205; in test [7], -0.323; in [8] it was -0.418; in test [9], 0.0133; in [10] it was -0.871; in test [11], -0.451. Besides, the composite z-score in [12] was -0.877; in test [13], -0.186; in [14], -0.246; in the test with Lefty1, -0.609; in [16], -0.674. In addition, the composite Z-score in test [1] is -0.204 (inactive). For the same molecule, the z-score in test [15] is 0.738; in [17], -0.663 (inactive).
Turning to `O=C1OCCC=C[C@H]2OC34C=CCN(c5ccc6ccccc6c5)C(=O)[C@H]3N(CCCCCCO)C(=O)[C@@H]4C12` (stereo not given in full), the composite z-score in the test with Albumin (Bos taurus) is -0.768; in [2], -0.161; in [3], -0.14; in test [4] it was 0.82; in test [5], 0.386; in [6] it was -0.674. Further, the composite z-score in the test on Sam68 (KHDRBS1) was 0.264; in [7] it was -0.853; in test [8] it was -1.01; in [9], -0.365; in test [10], -0.992; in [11], -0.0504. For the same molecule, the composite z-score was -0.771 in test [12]; -0.761 in test [13]; -0.97 in test [14]; -0.61 in the test on Lefty1; -0.451 in test [16]. Also, in [1], the composite Z-score is 0.938 (inactive). The z-score in test [15] is 1.48; in test [17], -1.2 (inactive).
`COC(=O)[C@@]1(Cc2ccccc2)[C@H]2c3cc(C(=O)N(C)C)n(Cc4ccccc4)c3C[C@H]2CN1C(=O)c1ccccc1`: the composite z-score with Albumin (Bos taurus) is 0.75; in test [2], 0.184; in [3], -0.0895; in [4], 0.749; in test [5] it was 1.41; in test [6], -0.469. In addition, the composite z-score in the test with Sam68 (KHDRBS1) was -0.0506; in [7], -0.539; in test [8], 0.919; in test [9], 1.21; in test [10], 1.13; in [11], 0.614. Moreover, the composite z-score in test [12] is 0.839; in test [13], 0.241; in test [14], -0.605; with Lefty1 it was -0.0169; in test [16], 1.04. Further, the composite Z-score in test [1] was 0.047 (inactive). The values for the z-score in test [15] and in test [17] were 0.458 and 1.66 (inactive), respectively.
As to `COc1ccc(C(O)C2C=CC3C(=O)N(c4ccccc4)C(=O)C3N2Nc2ccccc2)c2ccccc12` (stereo not given), the composite z-score is 0.705 in the test with Albumin (Bos taurus); 0.19 in [2]; -0.0528 in test [3]; 0.522 in [4]; 1.97 in test [5]; 0.0206 in [6]. In addition, the composite z-score in the test on Sam68 (KHDRBS1) is -0.309; in [7], -0.841; in test [8], 0.69; in test [9] it was 2.08; in test [10], 1.12; in test [11], 0.592. The composite z-score in test [12] was -0.833; in [13] it was 0.037; in test [14] it was -0.702; in the test on Lefty1, -0.0743; in [16], 0.285. For the same molecule, in test [1], the composite Z-score is 0.0542 (inactive). Besides, the z-score was -0.284 in test [15] and -0.597 (inactive) in test [17].
For the molecule `Cc1ccc(S[C@]2(C(=O)NCCCN(C)C)CC(=O)N(C(C)C)[C@@H]2c2ccc(CO)cc2I)cc1`, the composite z-score with Albumin (Bos taurus) was 0.746; in test [2], -0.004; in [3] it was -0.127; in [4], 0.721; in [5] it was 1.23; in test [6], 0.693. The composite z-score with Sam68 (KHDRBS1) is 0.271; in test [7] it was -0.0376; in test [8], 0.257; in [9] it was -0.537; in test [10], -0.393; in [11], 0.225. In addition, the composite z-score was -0.952 in [12]; 0.296 in [13]; -1.01 in test [14]; 0.0228 in the test with Lefty1; -0.19 in [16]. Besides, the composite Z-score in [1] is -0.181 (inactive). For the same molecule, the z-score in test [15] was 1.97; in test [17], 0.216 (inactive).
On to `COc1ccc(C(=O)Nc2cccc(CN3C(=O)[C@@]4(O[C@@H](CCn5cc([C@H](O)c6ccccc6)nn5)[C@H]([Si](C)(C)c5ccc(OC)cc5)[C@H]4C)c4ccccc43)c2)cc1`, for which the composite z-score is -0.455 with Albumin (Bos taurus); 0.123 in test [2]; -0.053 in [3]; 0.113 in test [4]; 1.16 in test [5]; 0.0494 in test [6]. Also, the composite z-score in the test with Sam68 (KHDRBS1) amounted to 0.459; in test [7], 0.078; in test [8], 0.791; in [9] it was 0.669; in test [10], 0.138; in [11] it was 0.638. Moreover, the composite z-score stood at 0.528 in test [12]; 1.19 in [13]; 0.612 in test [14]; 1.01 with Lefty1; 0.443 in test [16]. Further, the composite Z-score in test [1] was 0.257 (inactive). The figures for the z-score in [15] and in test [17] were -0.175 and 0.39 (inactive), respectively.

(Values after PubChem BioAssay.)
